Bioassay records (PubChem BioAssay)
Compounds with a hit are over-represented: about 4.6% of the library has one in this group of screens.
SKKanGAS inh = S. pyogenes SKKanGAS growth inhibitors in kanamycin, primary screen, streptokinase expression inhibitor project, SKKanGAS strain, BacTiter-Glo luminescence; 6 h; inhibition, % at 7.5 µM; 1.3% of 300,000 active;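 active = mean replicate score, as percent of positive control median, at least 50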;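 note: strain carries kanamycin resistance gene driven by streptokinase promoter and grows in 40 µg/ml kanamycin; loss of luminescence reflects streptokinase promoter inhibition or plain growth inhibition; 0% = median of DMSO wells and 100% = positive control at its reference dose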
tim10-1 inh = growth inhibitors of tim10-1 mutant yeast, primary screen, luminescence, uHTS; inhibition, % at 20 µM; AID 463190, 2010; S. cerevisiae tim10-1 ts strain growth, BacTiter-Glo, 24 h; 2.2% of 330,000 active;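 active = inhibition of at least 40%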;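 note: mutant grown at 25 °C; 0% = DMSO wells with yeast and 100% = wells holding no yeast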
TIM10 inh = growth inhibitors of isogenic TIM10 control yeast, primary screen, counter-screen for tim10-1 yeast inhibitor project, luminescence, uHTS; inhibition, % at 10 µM; S. cerevisiae TIM10 strain growth, BacTiter-Glo luminescence, 24 h; 1.4% of 330,000 active;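 active = inhibition of 40% or more at the single tested concentration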;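 note: wild-type TIM10 isogenic control strain grown at permissive 25 °C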
tim23-1 inh = growth inhibitors of tim23-1 mutant yeast, primary screen, luminescence, uHTS | S. cerevisiae tim23-1 growth, BacTiter-Glo luminescence, 24 h | inhibition, % at 20 µM | 1.3% of 330,000 active | AID 463212, 2010;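 active = growth inhibition of the mutant yeast at or above 50%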;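 note: temperature-sensitive mutant grown at 25 °C; plate controls were DMSO-treated mutant yeast for no effect and medium wells lacking yeast for full effect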
PfHsp90 yeast 2 = growth inhibition of PfHsp90-expressing yeast, primary screen, antimalarial PfHsp90 inhibitor project, S. cerevisiae, BacTiter-Glo luminescence, single point, set 2; BacTiter-Glo ATP, 48 h; yeast lacking PDR1 and PDR3 efflux regulators; inhibition, % at 9.4 µM; 0.32% of 310,000 active; AID 504621, 2011;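 active = every replicate shows inhibition above about 80%, whatever the replicate mean, limit read from the data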;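 note: 0% = DMSO neutral controls and 100% = 20 µM radicicol positive controls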
NALP3 yeast inh = NALP3 inflammasome inhibitors in reconstituted yeast, primary screen, luminescence, uHTS. Yeast reconstituted NLRP3/ASC/caspase-1, beta-gal luminescence, 24 h. inhibition, % at 10 µM. 0.39% of 330,000 active. AID 2825, 2010;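 active = inhibition of 50% or more; inactive = inhibition below 50%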;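 note: plate controls were induced DMSO wells for no effect and uninduced yeast grown without galactose for full effect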
* hit, by the source's call; · = no result shown.

SMILES	SKKanGAS inh	tim10-1 inh	TIM10 inh	tim23-1 inh	PfHsp90 yeast 2	NALP3 yeast inh
Cc1cc(-c2nnc(SCCC(=O)Nc3ccccc3)o2)no1	10.7	9.1	5.4	9.8	-24.5	19.2
COc1ccc(C(=O)CC(=O)C(=O)Nc2ccccc2C(F)(F)F)cc1	84.6*	14.6	-0.2	9.9	33.8	17.5
COc1cccc(/C=C2\SC(=O)N(CCC(=O)N3CCC(C(=O)O)CC3)C2=O)c1	-0.2	13.0	12.1	11.4	-3.7	3.1
Cc1cccc(C(=O)NNC(=S)NC(=O)c2ccccc2)c1	96.4*	17.1	0.4	7.7	12.9	39.2
CCOc1ccc2nc(N3C(=O)/C(=C/c4ccccc4)NC3=S)sc2c1	99.6*	8.5	0.6	9.4	12.5	9.1
Cc1ccc(CNC(=O)COC(=O)c2nc(-c3ccccc3)oc2C)cc1	·	-3.4	-3.8	28.4	-98.7	36.7
CC(=O)NS(=O)(=O)c1ccc(N=c2ssc3c2-c2ccc(C)cc2NC3(C)C)cc1	81.8*	21.5	-2.3	-1.1	12.1	-11.8
CCCCN(C)S(=O)(=O)c1ccc(C(=O)Nc2nnc(C3=COCCO3)o2)cc1	8.9	15.0	1.5	18.3	9.5	-8.0
Cc1cccc(C)c1OCCNC(=O)CCC(=O)c1ccccc1	-0.8	23.7	-3.1	14.9	-28.9	24.6
CN(/N=C/c1ccc(Cl)cc1)c1ncc(Cl)cc1C(F)(F)F	73.3*	-12.2	-16.4	-12.8	-21.2	17.1
Cn1cc(CCNC(=O)C2CCC(=O)N(CCc3ccc(Cl)cc3)C2)cn1 (centres undefined)	-4.4	6.5	1.7	12.0	-12.0	-6.3
COc1cc(C(=O)N/N=C/c2ccc(OC(=O)c3cccc(C)c3)cc2)ccc1O	52.0*	-0.3	4.9	11.2	12.7	21.7
Cc1cccc(NC(=O)[C@H](Cc2ccccc2)NC(=O)[C@@H]2Cc3ccccc3CN2)c1	3.2	4.7	1.1	1.6	13.6	13.4
CCOC(=O)c1cn(-c2c(C)n(C)n(-c3ccccc3)c2=O)c2c(F)c(F)c(F)cc2c1=O	-2.5	4.4	6.3	4.8	·	4.4
Cc1ccc(NC(=O)COc2ccccc2C(=O)Nc2ccccc2)cc1Cl	15.6	9.8	28.4	15.3	-3.9	3.5
O=C(Nc1nc(-c2ccc(-c3ccccc3)cc2)cs1)C1CCCO1 (centres undefined)	63.9*	26.5	23.8	35.0	-25.0	25.7
C/C(=N\NC(=O)COc1ccc(C)cc1C(C)C)c1cc2ccccc2o1	57.4*	28.9	19.1	23.3	-2.3	24.3
O=C(NCCN1CCOCC1)c1cc([N+](=O)[O-])cc([N+](=O)[O-])c1	-0.5	-2.6	6.5	-5.2	-12.3	19.5
Cc1ccc(NS(=O)(=O)c2ccc(Br)s2)cc1S(=O)(=O)N1CCOCC1	11.9	-6.1	6.6	10.9	-1.7	-5.0
COC1=CC(=O)OC(c2ccco2)C1 (centres undefined)	·	·	·	·	1.4	·
O=C(Nc1nccs1)c1ccc(S(=O)(=O)c2ccccc2)cc1	1.6	6.9	4.0	-5.6	3.9	-5.2
Cc1ccc(C(=O)NNC(=S)NC(=O)c2ccco2)cc1	72.8*	-5.6	25.8	-1.1	-46.7	24.4
COc1ccc2c(c1)OC[C@H]1[C@H]2N2C(=O)c3cc(Br)ccc3NC(=O)[C@@]2(C)[C@H]1c1ccccc1	·	35.7	8.2	46.5	102.3*	12.0
O=C(/C=C/c1cccc([N+](=O)[O-])c1)c1ccc([N+](=O)[O-])o1	86.1*	·	·	·	124.6*	·
COc1ccccc1N(CC(=O)NC1CCCCC1)C(=O)CCC(=O)Nc1nccs1	-3.6	13.8	13.0	2.9	-22.9	-13.3
SMILES	SKKanGAS inh	tim10-1 inh	TIM10 inh	tim23-1 inh	PfHsp90 yeast 2	NALP3 yeast inh
O=C(C=P(c1ccccc1)(c1ccccc1)c1ccccc1)c1ccccc1-c1ccccc1C(=O)C=P(c1ccccc1)(c1ccccc1)c1ccccc1	·	·	·	·	145.4*	·
Oc1ccc(Br)cc1CNc1cccc2cccnc12	54.8*	6.6	15.8	25.0	6.6	28.5
CCc1ccc(/C=C2/SC(=S)N(CCCC(=O)Nc3ccccc3C(=O)O)C2=O)cc1	52.1*	37.7	11.5	39.2	-16.3	-2.4
O=C(O)C(c1ccccc1)N1C(=O)/C(=C\c2ccc(-c3ccc(Br)cc3)o2)SC1=S (centres undefined)	108.6*	30.0	13.8	34.5	3.6	1.3
O=C(CCN1C(=O)/C(=C\c2ccccc2)SC1=S)NNC(=O)c1ccccc1O	50.6*	-7.9	25.7	5.8	-14.1	9.4
CCOC(=O)c1cc(CC)sc1NC(=O)c1ccc(N2C(=O)CCC2=O)cc1	55.0*	13.0	7.2	10.3	-4.0	22.3
CC(=O)Nc1cccc(NC(=O)CSc2nc(=O)n(Cc3ccncc3)c3c2CCC3)c1	-1.6	3.3	-9.3	-1.1	-8.3	2.8
COc1cc(C(=O)Nc2scc(-c3ccc(Br)cc3)c2C(=O)O)cc(OC)c1OC	36.6	25.9	16.1	27.0	-9.1	16.8
Cc1c(/C=N/NC(=O)c2ccc(O)cc2)c2ccccn2c1C(=O)c1ccc(F)cc1	51.9*	4.5	0.8	4.3	19.7	-5.4
CCC(C)c1ccc(NC(=O)COc2c(F)c(F)c(C(F)(F)F)c(F)c2F)cc1 (centres undefined)	67.0*	35.1	13.8	24.4	-12.2	-4.4
O=S(=O)(NC1CCCCCC1)c1ccc(Br)s1	6.1	28.1	4.9	12.5	87.5*	49.8
O=[N+]([O-])c1ccc(NC(c2ccccc2)c2ccc3cccnc3c2O)cc1 (centres undefined)	·	·	·	·	112.5*	·
COc1ccc(S(=O)(=O)n2nc(OC(C)=O)cc2N)cc1	0.0	7.7	13.9	9.1	33.2	11.6
CC(NNC(=S)N1CCN(c2ccccn2)CC1)c1nccc2ccccc12 (centres undefined)	·	·	·	·	121.4*	·
O=C1C(=O)N(c2ccccn2)C(c2ccc(Br)cc2)/C1=C(/O)c1ccc(Br)cc1 (centres undefined)	68.6*	8.5	9.6	13.3	4.6	8.1
CC(=O)Nc1ccc(NC(=O)CSc2nnc(NC(=O)c3ccc(Br)o3)s2)cc1	73.0*	8.1	0.8	16.8	-0.4	8.7
O=C(Nc1nc(-c2ccccc2)cs1)C1CCCO1 (centres undefined)	-8.4	2.6	1.1	0.8	6.7	39.0
Cc1ccc(OCC(=O)N/N=C\c2ccc(C)o2)c([N+](=O)[O-])c1	2.8	·	·	·	0.2	·
O=[N+]([O-])c1ccc(COc2ccc(-c3[nH]ncc3-c3ccc(Cl)cc3)c(O)c2)cc1	94.8*	7.8	-1.0	-10.9	3.6	-6.6
CN(C)c1ccc(C(=O)/C=C/c2ccc(Br)cc2)cc1	-7.8	26.0	14.1	29.3	14.6	31.5
O=C(O)C1CCN(S(=O)(=O)c2ccc(N3CCCC3C(=O)O)c([N+](=O)[O-])c2)CC1 (centres undefined)	-6.8	1.7	-0.3	3.1	-8.4	17.9
COc1ccc(CCNC(=O)c2nnn(CC(=O)Nc3cccc(F)c3)c2N)cc1OC	-6.7	14.4	3.5	-0.8	12.6	13.7
